Laboratory results: PubChem BioAssay (NCATS)
Results filed as inconclusive are left out. Active and inactive are the calls of the source. Unless noted, calls follow the shape of the dose curve; as a rule, active = well fitted curve in the direction sought with a large enough effect; inconclusive = small, poorly fitted or top-dose-only effect, or another doubt; inactive = no such curve, though single readings can be large; an effect the other way counts as inactive or inconclusive.

What was measured:
[1] = molecular target: Lysosomal acid glucosylceramidase (Homo sapiens) (UniProt P04062); test: Glucocerebrosidase-p2 (AID 348; in the data active = potency below about 10 µM; also: potency is read from the fitted curve at half-maximal effect); details: purified GBA, blue fluorogenic substrate, 40 min
Sequence of Lysosomal acid glucosylceramidase (Homo sapiens) (P04062 whole entry, looked up): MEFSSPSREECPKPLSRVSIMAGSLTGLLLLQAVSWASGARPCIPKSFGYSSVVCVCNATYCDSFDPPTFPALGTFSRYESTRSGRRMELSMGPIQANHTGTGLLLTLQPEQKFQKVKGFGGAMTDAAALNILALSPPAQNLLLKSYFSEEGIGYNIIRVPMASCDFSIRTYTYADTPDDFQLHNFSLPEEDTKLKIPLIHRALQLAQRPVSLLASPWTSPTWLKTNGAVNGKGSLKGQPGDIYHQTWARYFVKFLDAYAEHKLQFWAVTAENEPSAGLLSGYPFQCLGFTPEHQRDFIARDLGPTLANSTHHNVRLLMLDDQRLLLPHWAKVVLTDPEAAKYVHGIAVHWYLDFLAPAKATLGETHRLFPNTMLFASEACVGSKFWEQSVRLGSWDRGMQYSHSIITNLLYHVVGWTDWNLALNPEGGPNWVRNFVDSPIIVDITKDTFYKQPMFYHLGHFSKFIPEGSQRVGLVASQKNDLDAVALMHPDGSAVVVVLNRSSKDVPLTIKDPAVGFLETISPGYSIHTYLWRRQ
In short: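 Compounds titrated from 0.6 nM upwards against 0.2 nM enzyme in pH 5.9 citric acid/KH2PO4, taurocholate, tween-20; blue fluorogenic substrate 80 uM, 40 min room temperature, stopped and read Ex 365/Em 440 for AC50.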

[2] = AP1 Signaling Pathway (AID 357; active = well fitted curve in either direction with a large enough effect, not every such curve was filed as active;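 also: ME-180 reporter cells stimulated with EGF at its EC50 level; % is scaled to controls: 0 for no effect and ±100 for the full control effect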); details: ME-180 AP-1-bla reporter, EGF-induced, beta-lactamase ratio, 5 h; at 7.69 µM (top of the series) unless noted
In short: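 A ratiometric CCF4 readout (405 nm excitation; 460 and 530 nm emission) quantified AP-1-driven beta-lactamase in ME-180 cells after 5 h with compound and EC50 EGF; AC50 values were derived for activators and inhibitors.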

[3] = molecular target: Cytochrome P450 1A2 (Homo sapiens) (UniProt P05177); test: p450-cyp1a2 (AID 410; calls by dose curve; also: potency is read from the fitted curve at half-maximal effect); details: recombinant CYP1A2, luciferin-ME demethylation, luminescence; series mostly up to 57 µM
Sequence of Cytochrome P450 1A2 (Homo sapiens) (P05177 whole entry, looked up): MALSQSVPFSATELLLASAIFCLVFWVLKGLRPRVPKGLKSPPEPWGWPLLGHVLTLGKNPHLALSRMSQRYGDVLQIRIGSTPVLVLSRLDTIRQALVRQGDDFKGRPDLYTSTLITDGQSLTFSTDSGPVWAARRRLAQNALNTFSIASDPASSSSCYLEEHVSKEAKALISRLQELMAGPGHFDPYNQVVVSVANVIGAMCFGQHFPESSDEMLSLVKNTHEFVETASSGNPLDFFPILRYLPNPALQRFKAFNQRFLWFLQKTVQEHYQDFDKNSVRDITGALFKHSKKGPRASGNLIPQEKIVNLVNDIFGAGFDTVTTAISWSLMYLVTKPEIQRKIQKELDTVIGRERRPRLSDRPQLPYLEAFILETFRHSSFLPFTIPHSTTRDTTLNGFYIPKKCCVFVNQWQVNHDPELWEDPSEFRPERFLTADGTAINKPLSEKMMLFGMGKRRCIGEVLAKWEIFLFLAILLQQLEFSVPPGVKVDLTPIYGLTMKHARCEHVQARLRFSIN
In short: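 Inhibition was calculated relative to 57 uM furafylline (full inhibition). The reaction used human CYP1A2 at 20nM with Luciferin-ME at its Km, 100uM, driven by an NADPH-regenerating system for 60 min at room temperature.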

[4] = NFAT Signaling Pathway (AID 444; active = well fitted curve in either direction with a large enough effect, not every such curve was filed as active;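 also: carbachol stimulus at about its EC50 of 1 µM final; % is scaled to controls: 0 for no effect and ±100 for the full control effect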); details: Jurkat NFAT-bla M1, carbachol, beta-lactamase ratio, 5 h; at 7.69 µM (top of the series) unless noted
In short: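 Jurkat cells carrying an NFAT-driven β-lactamase reporter and co-transfected muscarinic M1 receptor were treated with compound plus carbachol (1 uM final, an EC50 level) for 5 h at 37 °C. CCF4 loading followed for 1 h at RT; 460/530 nm ratio gave %activity.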

[5] = Stat Signaling Pathway (AID 446; active = well fitted curve in either direction with a large enough effect, not every such curve was filed as active;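 also: ME-180 cervical cancer cells given 40 pM IL-6 alongside compound; SIE-controlled beta-lactamase reporter measured as 460/530 nm FRET emission ratio; % is scaled to controls: 0 for no effect and ±100 for the full control effect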); details: ME-180 SIE beta-lactamase reporter, IL-6 stimulated, 5 h; at 7.69 µM (top of the series) unless noted
In short: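 ME-180 SIE-bla cells; overnight plating; cpd + IL-6 40 pM, 5 h, 37 C; LiveBLAzer 2.5 h RT; 460/530 nm emission ratio. Normalized to 300 pM IL-6 and 125 nM JAK inhibitor controls.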

[6] = molecular target: Glucocorticoid receptor (Homo sapiens) (UniProt P04150); test: GR-GFP Redistribution (AID 450;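 active = compounds whose dose series gives a full or clear partial fitted curve of increased nuclear translocation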; also: potency is read from the fitted curve at half-maximal effect); details: U2OS GR-GFP nuclear translocation, laser cytometry, 2 h
Sequence of Glucocorticoid receptor (Homo sapiens) (P04150 whole entry, looked up, the tested form may be a part): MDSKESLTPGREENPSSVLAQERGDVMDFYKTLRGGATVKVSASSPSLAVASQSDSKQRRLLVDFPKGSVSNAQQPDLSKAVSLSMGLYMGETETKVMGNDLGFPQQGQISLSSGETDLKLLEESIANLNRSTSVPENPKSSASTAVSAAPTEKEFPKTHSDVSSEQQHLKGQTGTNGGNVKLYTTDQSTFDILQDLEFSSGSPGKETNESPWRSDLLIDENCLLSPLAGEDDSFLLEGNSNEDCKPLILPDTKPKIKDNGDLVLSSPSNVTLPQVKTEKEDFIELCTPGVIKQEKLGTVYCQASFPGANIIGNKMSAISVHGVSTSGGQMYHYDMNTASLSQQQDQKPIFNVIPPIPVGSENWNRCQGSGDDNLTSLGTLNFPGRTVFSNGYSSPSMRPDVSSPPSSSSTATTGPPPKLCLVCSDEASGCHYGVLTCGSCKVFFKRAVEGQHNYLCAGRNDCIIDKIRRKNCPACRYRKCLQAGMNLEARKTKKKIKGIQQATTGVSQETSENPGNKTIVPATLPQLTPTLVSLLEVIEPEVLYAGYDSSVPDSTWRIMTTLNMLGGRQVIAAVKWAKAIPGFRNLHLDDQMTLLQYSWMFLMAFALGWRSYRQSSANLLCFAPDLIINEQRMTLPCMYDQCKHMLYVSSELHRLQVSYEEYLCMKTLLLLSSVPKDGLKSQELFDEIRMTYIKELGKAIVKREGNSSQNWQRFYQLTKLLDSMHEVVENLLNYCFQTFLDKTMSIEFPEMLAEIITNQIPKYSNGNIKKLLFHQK

[7] = molecular target: Glucocorticoid receptor (Homo sapiens) (UniProt P04150); test: GR-EFC Redistribution (AID 451; calls by dose curve; also: potency is read from the fitted curve at half-maximal effect); details: CHO-K1 GR-EFC translocation, beta-gal luminescence, 2 h
In short: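 CHO-K1 cells stably expressing nuclear-localized β-gal enzyme acceptor and GR fused C-terminally to the enzyme donor fragment; ligand-driven nuclear translocation restores β-gal by complementation. Compounds titrated up to 46 uM final, 2 h at 37 °C; luminescence read.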

[8] = molecular target: Mitogen-activated protein kinase 10 (Mus musculus) (UniProt Q61831); test: JNK3 AlphaScreen Assay (AID 530; active = well fitted curve in either direction with a large enough effect, not every such curve was filed as active;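 also: kinase came from lysate of stimulated human HepG2 cells; signal reports phosphorylation of biotinylated GST-cJun 1-79 at Ser73 with 10 µM ATP; % is scaled to controls: 0 for no effect and ±100 for the full control effect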); details: JNK3 lysate, c-Jun phosphorylation; series mostly up to 57.1 µM
In short: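 JNK3 came from HepG2 lysates pre-activated with IL-1beta and TNF-alpha and phosphorylated biotinylated GST-cJun (1-79) at 10 uM ATP, pH 7.6, room temperature. Compounds were titrated. AlphaScreen signal used anti-phospho-cJun (Ser73) antibody.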

[9] = molecular target: 3',5'-cyclic-AMP phosphodiesterase 4B (Homo sapiens) (UniProt Q07343); test: qHTS Assay for Inhibitors of PDE-IV (AID 607; active = well fitted activation curve with a large enough effect in the main read-out, with a control signal flat, not every such curve was filed as active; also: % of control where 0% means no effect); details: HEK293 ACTOne CNG channel cells, membrane potential fluorescence; series mostly up to 22.9 µM
Sequence of 3',5'-cyclic-AMP phosphodiesterase 4B (Homo sapiens) (Q07343 whole entry, looked up): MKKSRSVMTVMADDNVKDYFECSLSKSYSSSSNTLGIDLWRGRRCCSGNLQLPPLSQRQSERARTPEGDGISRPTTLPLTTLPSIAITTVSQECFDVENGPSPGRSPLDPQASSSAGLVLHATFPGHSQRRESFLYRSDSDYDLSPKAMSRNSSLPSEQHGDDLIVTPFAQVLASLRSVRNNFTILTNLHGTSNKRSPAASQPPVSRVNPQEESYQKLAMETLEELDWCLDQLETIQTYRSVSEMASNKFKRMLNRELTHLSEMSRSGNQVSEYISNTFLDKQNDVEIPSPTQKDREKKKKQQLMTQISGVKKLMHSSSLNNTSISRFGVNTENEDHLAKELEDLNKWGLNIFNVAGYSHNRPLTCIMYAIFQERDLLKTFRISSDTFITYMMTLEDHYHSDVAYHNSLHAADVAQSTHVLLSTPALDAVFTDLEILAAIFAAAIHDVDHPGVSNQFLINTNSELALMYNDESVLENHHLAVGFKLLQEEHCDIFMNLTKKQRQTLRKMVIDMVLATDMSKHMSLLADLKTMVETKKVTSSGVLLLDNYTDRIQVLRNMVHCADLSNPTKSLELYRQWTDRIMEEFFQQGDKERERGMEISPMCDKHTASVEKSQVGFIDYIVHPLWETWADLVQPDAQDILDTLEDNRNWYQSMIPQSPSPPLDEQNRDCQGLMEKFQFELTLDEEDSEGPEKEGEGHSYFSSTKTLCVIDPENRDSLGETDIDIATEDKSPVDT
In short: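 ACTOne HEK293 cells carry a modified cAMP-gated CNG channel and express endogenous PDE4; plated 1000 cells/well, compounds up to 22.9 uM final. Membrane-potential dye fluorescence (ex 535/em 590) was read; parental cells received 10 uM forskolin + 100 uM RO 20-1724.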

[10] = qHTS Assay for Lipid Storage Modulators (AID 1519; calls by dose curve); details: Drosophila S3 cells, BODIPY lipid droplet/cell ratio, laser cytometry, cells loaded with oleic acid; for activity change, negative = inhibition: at 57.5 µM (top of the series)
In short: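 Cells seeded at 5,000 per well were treated with compounds over a concentration series and loaded with oleic acid (400 uM, as added). Lipid droplet fluorescence (488 nm excitation, 500-530 nm channel) was read by laser-scanning cytometry and normalized to 20 uM Triacsin C.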

[11] = molecular target: Dual specificity protein kinase CLK4 (Homo sapiens) (UniProt Q9HAZ1); test: qHTS Assay for Inhibitors of CDC-like Kinase 4 (Kinase-Glo Assay) (AID 1770); details: recombinant Clk4, Kinase-Glo ATP depletion luminescence; series mostly up to 66.7 µM; also: % is scaled to controls: 0 for no effect and ±100 for the full control effect; nearly all actives have a fitted effect of over 65% in size
Sequence of Dual specificity protein kinase CLK4 (Homo sapiens) (Q9HAZ1 whole entry, looked up): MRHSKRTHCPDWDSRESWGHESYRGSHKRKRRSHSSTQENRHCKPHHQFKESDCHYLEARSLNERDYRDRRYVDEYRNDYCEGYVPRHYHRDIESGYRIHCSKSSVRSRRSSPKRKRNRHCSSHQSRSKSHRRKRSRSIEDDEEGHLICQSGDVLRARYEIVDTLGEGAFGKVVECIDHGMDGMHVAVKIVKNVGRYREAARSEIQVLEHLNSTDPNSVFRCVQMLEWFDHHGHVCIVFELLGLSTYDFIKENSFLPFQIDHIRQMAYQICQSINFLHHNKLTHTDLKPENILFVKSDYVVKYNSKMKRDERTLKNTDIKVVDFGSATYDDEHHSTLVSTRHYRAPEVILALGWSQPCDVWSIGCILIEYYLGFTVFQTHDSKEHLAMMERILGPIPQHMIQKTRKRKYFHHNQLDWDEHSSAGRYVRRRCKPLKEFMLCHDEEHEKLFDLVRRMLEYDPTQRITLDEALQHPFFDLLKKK
In short: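 Luminescent ATP-depletion read-out (Kinase-Glo) after 4.5 h room-temperature reaction of Clk4 (25 nM final) with RS peptide (100 uM) and ATP (1 uM), pH 7.5 Tris buffer with MgCl2 and DTT.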

[12] = molecular target: Dual specificity protein kinase CLK4 (Homo sapiens) (UniProt Q9HAZ1); test: qHTS Assay for Inhibitors of CDC-like Kinase 4 (ADP-Glo Assay) (AID 1771); details: recombinant CLK4, ADP-Glo luminescence; series mostly up to 80 µM; also: % is scaled to controls: 0 for no effect and ±100 for the full control effect; nearly all actives have a fitted effect of over 70% in size
In short: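 Kinase reaction: Clk4 at 25 nM, RS repeat peptide substrate at 100 uM, ATP at 1 uM, 1 hr, room temperature. Product ADP detected as luciferase signal via ADP-Glo.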

[13] = molecular target: Dual specificity protein kinase CLK4 (Homo sapiens) (UniProt Q9HAZ1); test: qHTS Assay for Inhibitors of CDC-like Kinase 4 (ADP-FP Assay) (AID 1795); details: Transcreener ADP fluorescence polarization; series mostly up to 50 µM;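 also: recombinant human CLK4 phosphorylating RS repeat peptide at 1 µM ATP; % is scaled to controls: 0 for no effect and ±100 for the full control effect; nearly all actives have a fitted effect of over 60% in size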
In short: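 Kinase activity was measured as ADP production using Transcreener orange tracer (4 nM) and ADP antibody (1 ug/mL) fluorescence polarization, with ADP calculated from a calibration curve. The 1 h reaction contained 6.25 nM Clk4, 1 uM ATP and 100 uM RS peptide at pH 7.5 with Mg2+.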

[14] = molecular target: Ubiquitin carboxyl-terminal hydrolase 1 (Homo sapiens) (UniProt O94782); test: Inhibitors of USP1/UAF1: Pilot qHTS (AID 504865); details: purified USP1/UAF1, Ub-rhodamine cleavage fluorescence; series mostly up to 54.9 µM;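 also: rhodamine fluorescence freed from ubiquitin-rhodamine substrate followed over time; top concentration of the series differs between compounds; % is scaled to controls: 0 for no effect and ±100 for the full control effect; nearly all actives have a fitted effect of over 35% in size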
Sequence of Ubiquitin carboxyl-terminal hydrolase 1 (Homo sapiens) (O94782 whole entry, looked up): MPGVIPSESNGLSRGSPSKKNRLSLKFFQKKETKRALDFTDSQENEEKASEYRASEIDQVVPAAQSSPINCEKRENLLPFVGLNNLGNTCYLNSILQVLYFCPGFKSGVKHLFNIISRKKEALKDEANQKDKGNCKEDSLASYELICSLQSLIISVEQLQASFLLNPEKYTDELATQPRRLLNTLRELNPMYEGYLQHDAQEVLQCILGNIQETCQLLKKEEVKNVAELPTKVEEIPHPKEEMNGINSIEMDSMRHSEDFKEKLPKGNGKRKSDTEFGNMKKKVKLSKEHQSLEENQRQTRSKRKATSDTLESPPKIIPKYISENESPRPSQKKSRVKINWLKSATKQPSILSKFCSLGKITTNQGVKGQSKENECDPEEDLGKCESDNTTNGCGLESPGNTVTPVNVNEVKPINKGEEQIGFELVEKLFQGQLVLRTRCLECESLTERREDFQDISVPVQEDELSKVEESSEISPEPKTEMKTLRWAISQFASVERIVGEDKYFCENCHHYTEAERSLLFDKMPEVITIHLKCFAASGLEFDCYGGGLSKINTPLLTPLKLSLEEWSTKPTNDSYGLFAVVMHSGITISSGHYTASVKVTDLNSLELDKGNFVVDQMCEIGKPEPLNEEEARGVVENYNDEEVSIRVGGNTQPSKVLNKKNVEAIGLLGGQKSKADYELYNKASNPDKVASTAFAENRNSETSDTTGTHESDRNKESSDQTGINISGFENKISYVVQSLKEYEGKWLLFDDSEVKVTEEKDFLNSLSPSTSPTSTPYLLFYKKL
In short: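 Deubiquitinase activity followed as kinetic rhodamine fluorescence release from 150 nM Ub-Rho. 1 nM USP1/UAF1 with compound, after 15 min room-temperature preincubation, in HEPES pH 7.8 buffer containing TCEP, EDTA, BSA and Tween-20.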

[15] = Primary qHTS for small molecule stabilizers of the endoplasmic reticulum resident proteome: Secreted ER Calcium Modulated Protein (SERCaMP) assay (AID 1508630); details: SH-SY5Y GLuc-SERCaMP (Gaussia luciferase released on ER calcium loss) secretion, thapsigargin, luminescence; series mostly up to 38.4 µM; also: % is scaled to controls: 0 for no effect and ±100 for the full control effect
In short: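 GLuc-SERCaMP-expressing SH-SY5Y cells, pretreated 16 h with compound, are challenged with thapsigargin to empty ER calcium stores; after 4 h, coelenterazine is added directly to the medium and luminescence is imaged.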

[16] = molecular target: Cytochrome P450 2C9 (Homo sapiens) (UniProt P11712); test: qHTS Assay for Inhibitors and Substrates of Cytochrome P450 2C9 (AID 883); details: recombinant CYP2C9, luciferin-H luminescence, 60 min; series mostly up to 57.1 µM; also: % is scaled to controls: 0 for no effect and ±100 for the full control effect; nearly all actives have a fitted effect of over 60% in size
Sequence of Cytochrome P450 2C9 (Homo sapiens) (P11712 whole entry, looked up): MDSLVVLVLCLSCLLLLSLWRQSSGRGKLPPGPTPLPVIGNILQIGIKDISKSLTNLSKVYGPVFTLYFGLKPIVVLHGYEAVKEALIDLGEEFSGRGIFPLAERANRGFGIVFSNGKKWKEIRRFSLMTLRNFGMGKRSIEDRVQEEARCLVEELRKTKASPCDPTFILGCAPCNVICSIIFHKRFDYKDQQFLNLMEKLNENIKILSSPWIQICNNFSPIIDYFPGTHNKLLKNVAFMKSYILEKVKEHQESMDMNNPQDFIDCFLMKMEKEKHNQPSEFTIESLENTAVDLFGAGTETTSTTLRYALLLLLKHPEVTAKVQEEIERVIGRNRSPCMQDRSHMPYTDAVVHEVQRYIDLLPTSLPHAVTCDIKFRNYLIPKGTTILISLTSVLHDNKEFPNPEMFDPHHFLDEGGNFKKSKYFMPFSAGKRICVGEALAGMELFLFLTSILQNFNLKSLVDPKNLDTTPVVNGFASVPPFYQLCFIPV
In short: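 A luminogenic readout tracked human CYP2C9 (10nM) converting deoxyluciferin (100uM, at KM) in 25mM KPO4 during 60 min at 37C with regenerated NADPH. Values normalized to 57uM sulphaphenazole as complete inhibition.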

[17] = molecular target: Cytochrome P450 3A4 (Homo sapiens) (UniProt P08684); test: qHTS Assay for Inhibitors and Substrates of Cytochrome P450 3A4 (AID 884); details: recombinant CYP3A4, Luciferin-PPXE luminescence; series mostly up to 57.1 µM; also: % is scaled to controls: 0 for no effect and ±100 for the full control effect; nearly all actives have a fitted effect of over 50% in size
Sequence of Cytochrome P450 3A4 (Homo sapiens) (P08684 whole entry, looked up): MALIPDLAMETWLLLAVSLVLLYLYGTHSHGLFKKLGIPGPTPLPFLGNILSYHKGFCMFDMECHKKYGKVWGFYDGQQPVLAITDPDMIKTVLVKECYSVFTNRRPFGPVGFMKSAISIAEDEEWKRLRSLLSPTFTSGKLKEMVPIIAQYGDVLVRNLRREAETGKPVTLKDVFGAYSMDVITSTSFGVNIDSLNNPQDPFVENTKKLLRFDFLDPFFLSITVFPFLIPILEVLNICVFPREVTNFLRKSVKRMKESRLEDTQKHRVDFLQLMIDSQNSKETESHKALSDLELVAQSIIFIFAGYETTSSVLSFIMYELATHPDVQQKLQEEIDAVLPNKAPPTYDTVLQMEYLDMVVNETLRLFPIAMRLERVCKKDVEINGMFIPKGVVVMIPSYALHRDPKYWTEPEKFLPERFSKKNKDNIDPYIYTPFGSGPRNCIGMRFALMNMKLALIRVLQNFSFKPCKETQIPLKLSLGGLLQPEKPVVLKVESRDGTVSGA
In short: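 20 nM human CYP3A4 with 25 uM Luciferin-PPXE (at KM) in 200 mM KPO4, preincubated 10 min with compound; NADPH regeneration started a 60 min RT reaction. Luciferin detected by luminescence, normalized to 57 uM ketoconazole as full inhibition.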

[18] = measured here: cell count channel max response
[19] = measured here: lipid channel max response

Cc1noc(C)c1-c1cc(N(C)Cc2ccco2)ncn1
active: Potency [3] 3.16 µM
17.9%: max response [10, 19]
inactive: Potency [1] > 11.4 µM | activity change, negative = inhibition [2] 1.26% | activity change, negative = inhibition [4] -16% | activity, negative = inhibition [5] 6.33% | Potency [6] > 46 µM | Potency [7] > 46 µM | outcome [8] | Potency [9] | activity change, negative = inhibition [10] 2.86% | Potency [11] | Potency [12] | Potency [13] | Potency [14] | Potency [15]
13.8%: max response [10, 18]

CN1CCN(c2ncc3nc(-c4cc(F)cc(F)c4)c(=O)n(C)c3n2)CC1
inactive: Potency [1] > 11.4 µM | activity change, negative = inhibition [2] 11.2% | activity change, negative = inhibition [4] 5.17% | activity, negative = inhibition [5] 12.7% | Potency [6] > 9.22 µM | Potency [7] > 46 µM | outcome [8] | Potency [9] | Potency [16] | activity change, negative = inhibition [10] 4.65% | Potency [11] | Potency [12] | Potency [13] | Potency [14] | Potency [15]
14.2%: max response [10, 18]
active: Potency [3] 5.01 µM
19.8%: max response [10, 19]

Cc1noc(C)c1-c1cc(NC2CCNCC2)ncn1
inactive: Potency [1] > 11.4 µM | activity change, negative = inhibition [2] 8.23% | activity change, negative = inhibition [4] 8.17% | activity, negative = inhibition [5] 5.01% | Potency [6] > 46 µM | Potency [7] > 46 µM | outcome [8] | Potency [9] | activity change, negative = inhibition [16] 23.1% [at 2.29 µM] | Potency [17] | activity change, negative = inhibition [10] 3.45% | Potency [11] | Potency [12] | Potency [13] | Potency [14] | Potency [15]
active: Potency [3] 0.126 µM
-14.9%: max response [10, 19]
-17.1%: max response [10, 18]

Cc1nc2cnc(Nc3ccccc3)nc2n(CCC#N)c1=O
-11.1%: max response [10, 18]
active: Potency [3] 0.631 µM
inactive: Potency [1] > 11.4 µM | activity change, negative = inhibition [2] -11.3% | activity change, negative = inhibition [4] -3.1% | activity, negative = inhibition [5] -19.6% | Potency [6] > 9.22 µM | Potency [7] > 46 µM | outcome [8] | Potency [9] | activity change, negative = inhibition [10] -7.58% | Potency [11] | Potency [12] | Potency [13] | Potency [14] | Potency [15]
-20.1%: max response [10, 19]
